Measurements taken from PubChem BioAssay (NCI).
About 79,000 compounds went through this panel and 15% of them were active in at least one assay; those are over-represented in the sample as a whole. Unmarked numbers belong to inactive results. The source made the active and inactive calls. Cut-off read from the data, not from the text of the source: active = growth inhibition above about 70%; inactive = the rest.

Assays:
[1] = NCI Yeast Anticancer Drug Screen. Data for the rad52 strain (AID 147);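 note: 0% = growth of vehicle-treated control cultures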; conditions: S. cerevisiae rad52 mutant growth inhibition, stronger effect = higher value
Procedure, shortened: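 Inhibition of yeast growth, referenced to vehicle controls, was the measured output for a strain with defective DNA damage repair.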

[2] = NCI Yeast Anticancer Drug Screen. Data for the wt1 strain (AID 149);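 note: 0% = growth of vehicle-treated wt1 cultures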; conditions: S. cerevisiae wt1 strain (SPY 50644) growth inhibition, stronger effect = higher value
Procedure, shortened: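 Vehicle-normalised growth inhibition; strain wt1; compound exposure.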

[3] = NCI Yeast Anticancer Drug Screen. Data for the rad50EPP+ strain (AID 151);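 note: 0% = growth of vehicle-treated control cultures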; conditions: S. cerevisiae rad50 mutant strain, stronger effect = higher value
Procedure, shortened: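 Genetically defined yeast (rad50EPP+, DNA damage repair alteration) is grown with compound, and inhibition of growth is expressed relative to vehicle-treated controls.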

[4] = NCI Yeast Anticancer Drug Screen. Data for the mgt1 strain (AID 153); conditions: S. cerevisiae mgt1 mutant growth inhibition, stronger effect = higher value
Procedure, shortened: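 In the mgt1 strain, test compounds were added and growth inhibition was determined relative to vehicle-treated controls.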

[5] = NCI Yeast Anticancer Drug Screen. Data for the rad50 strain (AID 155);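 note: 0% = growth of vehicle-only cultures of the same strain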; conditions: S. cerevisiae rad50 strain growth inhibition, stronger effect = higher value
Procedure, shortened: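 A DNA repair-deficient yeast mutant serves as the test organism; compound-induced growth inhibition is calculated against vehicle-treated cells.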

[6] = NCI Yeast Anticancer Drug Screen. Data for the mec2-1 strain (AID 157); conditions: S. cerevisiae mec2-1 strain, stronger effect = higher value
Procedure, shortened: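 Each compound was tested on mec2-1 yeast, a strain altered in DNA damage repair or cell cycle control. Growth inhibition is reported relative to vehicle.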

[7] = NCI Yeast Anticancer Drug Screen. Data for the rad14 strain (AID 159);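 note: 0% = growth of vehicle-treated control cultures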; conditions: S. cerevisiae rad14 strain growth inhibition, stronger effect = higher value
Procedure, shortened: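 Vehicle-treated cultures served as the baseline for growth inhibition of a DNA repair-mutant yeast strain exposed to each compound.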

[8] = NCI Yeast Anticancer Drug Screen. Data for the sgs1 mgt1 strain (AID 161);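 note: 0% = growth of cultures given vehicle only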; conditions: S. cerevisiae sgs1 mgt1 strain, stronger effect = higher value
Procedure, shortened: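 Mutant yeast exposed to compound; growth scored against vehicle-only wells.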

[9] = NCI Yeast Anticancer Drug Screen. Data for the CLN2oe strain (AID 163);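 note: 0% = growth of vehicle-only control cultures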; conditions: S. cerevisiae CLN2oe strain, stronger effect = higher value
Procedure, shortened: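 First, the altered yeast strain was treated with each compound; second, its growth was measured; finally, inhibition was derived by comparison with vehicle controls.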

[10] = NCI Yeast Anticancer Drug Screen. Data for the cln2 rad14 strain (AID 165);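 note: 0% = growth equal to vehicle treated cultures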; conditions: S. cerevisiae cln2 rad14 strain, stronger effect = higher value
Procedure, shortened: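 Test compounds were added to cln2 rad14 yeast cultures; inhibition of growth was then determined by comparison with vehicle treatment.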

[11] = NCI Yeast Anticancer Drug Screen. Data for the bub3 strain (AID 167); conditions: S. cerevisiae bub3 mutant strain, stronger effect = higher value
Procedure, shortened: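 Inhibition values come from growth of compound-treated mutant yeast normalised to vehicle-treated controls.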

[12] = NCI Yeast Anticancer Drug Screen. Data for the wt2 strain (AID 169);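 note: 0% = growth of vehicle-treated yeast cultures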; conditions: S. cerevisiae wt2 strain growth inhibition, stronger effect = higher value
Procedure, shortened: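 The panel's yeast strains carry defined changes in DNA repair or cell cycle genes. Each strain is grown with compound, and growth loss is scored relative to vehicle.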

[13] = NCI Yeast Anticancer Drug Screen. Data for the mlh1 strain (AID 171);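 note: 0% = growth of vehicle-treated control cultures of the same strain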; conditions: S. cerevisiae mlh1 strain growth inhibition, stronger effect = higher value
Procedure, shortened: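 Inhibition values reflect reduced yeast growth in the presence of compound, referenced to vehicle controls, using a strain chosen for its alteration in DNA repair or cell cycle control.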

[14] = NCI Yeast Anticancer Drug Screen. Data for the sgs1 strain (AID 173);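 note: 0% = growth of vehicle-only control cultures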; conditions: S. cerevisiae sgs1 mutant, stronger effect = higher value
Procedure, shortened: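 Vehicle-treated cultures served as reference for growth inhibition of a yeast strain altered in DNA damage repair or cell cycle control after compound exposure.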

[15] = NCI Yeast Anticancer Drug Screen. Data for the mlh1 rad18 strain (AID 175); conditions: S. cerevisiae mlh1 rad18 strain growth inhibition, stronger effect = higher value
Procedure, shortened: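 Inhibition values reflect reduced growth of mutant yeast versus vehicle-treated controls following compound exposure; the mutations affect DNA damage repair.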

[16] = NCI Yeast Anticancer Drug Screen. Data for the rad18 strain (AID 177); conditions: S. cerevisiae rad18 mutant growth inhibition, stronger effect = higher value
Procedure, shortened: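 Steps: expose repair-mutant yeast to compound; measure growth; express as inhibition relative to vehicle control.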

[17] = at 5.0 µM (retest, dose inferred, filed as 0.5)
[18] = at 50.0 µM (retest, dose inferred, filed as 5.0)

COC(=O)c1cc(-c2ccc(C)cc2)[nH]c(=O)c1C#N
growth inhibition ([1]; at 1.2 µM): -2% | growth inhibition ([1]; at 3.7 µM): 0% | growth inhibition ([1]; at 11.0 µM): 1% | growth inhibition ([1]; at 33.0 µM): -1% | growth inhibition ([1]; at 100.0 µM): -4% | growth inhibition ([2]; at 1.2 µM): -2% | growth inhibition ([2]; at 3.7 µM): -1% | growth inhibition ([2]; at 11.0 µM): -1% | growth inhibition ([2]; at 33.0 µM): -1% | growth inhibition ([2]; at 100.0 µM): 0% | growth inhibition ([3]; at 1.2 µM): -5% | growth inhibition ([3]; at 3.7 µM): -4% | growth inhibition ([3]; at 11.0 µM): -5% | growth inhibition ([3]; at 33.0 µM): -6% | growth inhibition ([3]; at 100.0 µM): -4% | growth inhibition ([4]; at 1.2 µM): 0% | growth inhibition ([4]; at 3.7 µM): 0% | growth inhibition ([4]; at 11.0 µM): 0% | growth inhibition ([4]; at 33.0 µM): -1% | growth inhibition ([4]; at 100.0 µM): 0% | growth inhibition ([5]; at 1.2 µM): -1% | growth inhibition ([5]; at 3.7 µM): -2% | growth inhibition [5, 17]: -5% | growth inhibition ([5]; at 11.0 µM): 0% | growth inhibition ([5]; at 33.0 µM): -4% | growth inhibition [5, 18]: 9% | growth inhibition ([5]; at 50.0 µM): 86.5% (active) | growth inhibition ([5]; at 100.0 µM): -2% | growth inhibition ([6]; at 1.2 µM): 0% | growth inhibition ([6]; at 3.7 µM): 0% | growth inhibition [6, 17]: 11% | growth inhibition ([6]; at 11.0 µM): -2% | growth inhibition ([6]; at 33.0 µM): -1% | growth inhibition [6, 18]: 24% | growth inhibition ([6]; at 50.0 µM): 56.9% | growth inhibition ([6]; at 100.0 µM): 10% | growth inhibition ([7]; at 1.2 µM): 1% | growth inhibition ([7]; at 3.7 µM): -6% | growth inhibition ([7]; at 11.0 µM): -6% | growth inhibition ([7]; at 33.0 µM): -19% | growth inhibition ([7]; at 100.0 µM): -11% | growth inhibition [8, 17]: -4% | growth inhibition [8, 18]: 20% | growth inhibition ([8]; at 50.0 µM): 84.3% (active) | growth inhibition ([9]; at 1.2 µM): -3% | growth inhibition ([9]; at 3.7 µM): 1% | growth inhibition ([9]; at 11.0 µM): -1% | growth inhibition ([9]; at 33.0 µM): 3% | growth inhibition ([9]; at 100.0 µM): 4% | growth inhibition [10, 17]: 30% | growth inhibition [10, 18]: 43% | growth inhibition ([10]; at 50.0 µM): 66% | growth inhibition ([11]; at 1.2 µM): -8% | growth inhibition ([11]; at 3.7 µM): -6% | growth inhibition [11, 17]: 33% | growth inhibition ([11]; at 11.0 µM): 6% | growth inhibition ([11]; at 33.0 µM): -2% | growth inhibition [11, 18]: 16% | growth inhibition ([11]; at 50.0 µM): 52.6% | growth inhibition ([11]; at 100.0 µM): -7% | growth inhibition ([12]; at 1.2 µM): -2% | growth inhibition ([12]; at 3.7 µM): 0% | growth inhibition ([12]; at 11.0 µM): -2% | growth inhibition ([12]; at 33.0 µM): -2% | growth inhibition ([12]; at 100.0 µM): -2% | growth inhibition ([13]; at 1.2 µM): -6% | growth inhibition ([13]; at 3.7 µM): -2% | growth inhibition ([13]; at 11.0 µM): 0% | growth inhibition ([13]; at 33.0 µM): 0% | growth inhibition ([13]; at 100.0 µM): -21% | growth inhibition ([14]; at 1.2 µM): -4% | growth inhibition ([14]; at 3.7 µM): -1% | growth inhibition ([14]; at 11.0 µM): -1% | growth inhibition ([14]; at 33.0 µM): -2% | growth inhibition ([14]; at 100.0 µM): -4% | growth inhibition [15, 17]: 0% | growth inhibition [15, 18]: -1% | growth inhibition ([15]; at 50.0 µM): 90.2% (active) | growth inhibition ([16]; at 1.2 µM): -17% | growth inhibition ([16]; at 3.7 µM): -11% | growth inhibition ([16]; at 11.0 µM): -16% | growth inhibition ([16]; at 33.0 µM): -11% | growth inhibition ([16]; at 100.0 µM): -18%

c1ccc(-c2nc3cccnc3s2)cc1
growth inhibition ([1]; at 1.2 µM): 1% | growth inhibition ([1]; at 3.7 µM): 1% | growth inhibition ([1]; at 11.0 µM): 6% | growth inhibition ([1]; at 33.0 µM): 14% | growth inhibition ([1]; at 100.0 µM): 16% | growth inhibition ([2]; at 1.2 µM): -2% | growth inhibition ([2]; at 3.7 µM): -4% | growth inhibition ([2]; at 11.0 µM): -2% | growth inhibition ([2]; at 33.0 µM): -2% | growth inhibition ([2]; at 100.0 µM): 0% | growth inhibition ([3]; at 1.2 µM): 3% | growth inhibition ([3]; at 3.7 µM): 7% | growth inhibition ([3]; at 11.0 µM): 8% | growth inhibition ([3]; at 33.0 µM): 19% | growth inhibition ([3]; at 100.0 µM): 24% | growth inhibition ([4]; at 1.2 µM): 1% | growth inhibition ([4]; at 3.7 µM): -2% | growth inhibition ([4]; at 11.0 µM): -1% | growth inhibition ([4]; at 33.0 µM): -10% | growth inhibition ([4]; at 100.0 µM): -11% | growth inhibition ([5]; at 1.2 µM): 2% | growth inhibition ([5]; at 3.7 µM): 9% | growth inhibition [5, 17]: 5% | growth inhibition ([5]; at 11.0 µM): 5% | growth inhibition ([5]; at 33.0 µM): 9% | growth inhibition [5, 18]: 56% | growth inhibition ([5]; at 50.0 µM): 73.5% (active) | growth inhibition ([5]; at 100.0 µM): 33% | growth inhibition ([6]; at 1.2 µM): -2% | growth inhibition ([6]; at 3.7 µM): -1% | growth inhibition [6, 17]: 5% | growth inhibition ([6]; at 11.0 µM): -3% | growth inhibition ([6]; at 33.0 µM): -12% | growth inhibition [6, 18]: 20% | growth inhibition ([6]; at 50.0 µM): 9.5% | growth inhibition ([6]; at 100.0 µM): 20% | growth inhibition ([7]; at 1.2 µM): -3% | growth inhibition ([7]; at 3.7 µM): 0% | growth inhibition ([7]; at 11.0 µM): -2% | growth inhibition ([7]; at 33.0 µM): 1% | growth inhibition ([7]; at 100.0 µM): 5% | growth inhibition [8, 17]: -5% | growth inhibition [8, 18]: 18% | growth inhibition ([8]; at 50.0 µM): 13.6% | growth inhibition ([9]; at 1.2 µM): 0% | growth inhibition ([9]; at 3.7 µM): -1% | growth inhibition ([9]; at 11.0 µM): 0% | growth inhibition ([9]; at 33.0 µM): -5% | growth inhibition ([9]; at 100.0 µM): 3% | growth inhibition [10, 17]: -25% | growth inhibition [10, 18]: -19% | growth inhibition ([10]; at 50.0 µM): 5.55% | growth inhibition ([11]; at 1.2 µM): -4% | growth inhibition ([11]; at 3.7 µM): 0% | growth inhibition [11, 17]: 25% | growth inhibition ([11]; at 11.0 µM): 10% | growth inhibition ([11]; at 33.0 µM): 10% | growth inhibition [11, 18]: 43% | growth inhibition ([11]; at 50.0 µM): -2.7% | growth inhibition ([11]; at 100.0 µM): 14% | growth inhibition ([12]; at 1.2 µM): -2% | growth inhibition ([12]; at 3.7 µM): -3% | growth inhibition ([12]; at 11.0 µM): -3% | growth inhibition ([12]; at 33.0 µM): -5% | growth inhibition ([12]; at 100.0 µM): 0% | growth inhibition ([13]; at 1.2 µM): 2% | growth inhibition ([13]; at 3.7 µM): 13% | growth inhibition ([13]; at 11.0 µM): 2% | growth inhibition ([13]; at 33.0 µM): -2% | growth inhibition ([13]; at 100.0 µM): 15% | growth inhibition ([14]; at 1.2 µM): -2% | growth inhibition ([14]; at 3.7 µM): -3% | growth inhibition ([14]; at 11.0 µM): -2% | growth inhibition ([14]; at 33.0 µM): -3% | growth inhibition ([14]; at 100.0 µM): -9% | growth inhibition [15, 17]: -8% | growth inhibition [15, 18]: 1% | growth inhibition ([15]; at 50.0 µM): -4.1% | growth inhibition ([16]; at 1.2 µM): 3% | growth inhibition ([16]; at 3.7 µM): 2% | growth inhibition ([16]; at 11.0 µM): -1% | growth inhibition ([16]; at 33.0 µM): -6% | growth inhibition ([16]; at 100.0 µM): -15%
